“And” between values parts separate entries of the source, which are not always exact repeats. Equal values may be shown once. Out of some 5,500 compounds screened, about 2,000 (36%) were called active. Another 18% or so got no clear call; they are omitted. No stated cut-off is given here; in the data, active means normalized growth mostly below about 0.91 (no sharp cut-off); inconclusive means no clear call, values can overlap the other calls; inactive means mostly above about 0.92. The list shows a part of the results.
Assay: chemical genetic growth profiling, strain panel (AID 1159580);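 further: tested at 20 µM; growth read once vehicle control cultures reached saturation at 30 °C; 1 = growth at the plate median or of vehicle wells; lower values mean less growth of the strain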
Conditions: S. cerevisiae deletion strains, growth OD

Measured: normalized growth

COc1c2c(cc3occ(-c4ccc5c(c4)OCO5)c(=O)c13)OC(C)(C)C=C2
inactive: locus YAL013W, strain DEP1, hits give low values 0.989 | locus YAL021C, strain ccr4, hits give low values 1 | locus YAL026C, strain drs2, hits give low values 0.975 | locus YAL030W, strain snc1, hits give low values 0.997 | locus YBL061C, strain skt5, hits give low values 0.969 | locus YBR009C, strain hhf1, hits give low values 0.966 | locus YBR021W, strain FUR4, hits give low values 0.973 | locus YBR023C, strain chs3, hits give low values 0.967 | locus YBR171W, strain sec66, hits give low values 0.988 | locus YBR229C, strain ROT2, hits give low values 0.987 | locus YBR231C, strain swc5, hits give low values 0.989 | locus YBR279W, strain paf1, hits give low values 1.03 | locus YCL011C, strain gbp2, hits give low values 0.985 | locus YCL016C, strain dcc1, hits give low values 0.994 | locus YCL029C, strain bik1, hits give low values 0.961 | locus YCL061C, strain MRC1, hits give low values 0.996 | locus YCL069W, strain vba3, hits give low values 1 | locus YCR088W, strain abp1, hits give low values 0.995 | locus YDL005C, strain med2, hits give low values 1 | locus YDL035C, strain GPR1, hits give low values 0.95 | locus YDL040C, strain nat1, hits give low values 1.01 | locus YDL074C, strain BRE1, hits give low values 0.901 | locus YDL101C, strain DUN1, hits give low values 0.98 | locus YDL185W, strain tfp1, hits give low values 0.943 | locus YDL192W, strain arf1, hits give low values 0.918 | locus YDR001C, strain nth1, hits give low values 0.994 | locus YDR069C, strain doa4, hits give low values 0.991 | locus YDR101C, strain arx1, hits give low values 0.925 | locus YDR137W, strain rgp1, hits give low values 0.964 | locus YDR159W, strain sac3, hits give low values 1.02 | locus YDR162C, strain NBP2, hits give low values 0.993 | locus YDR195W, strain ref2 1.11 | locus YDR297W, strain sur2, hits give low values 0.995 | locus YDR318W, strain mcm21, hits give low values 0.962 | locus YDR334W, strain swr1, hits give low values 1.01 | locus YDR335W, strain msn5, hits give low values 1.02 | locus YDR388W, hits give low values 0.973 | locus YDR502C, strain sam2, hits give low values 0.926 | locus YEL003W, strain gim4, hits give low values 1 | locus YEL037C, strain rad23, hits give low values 1 | locus YEL061C, strain CIN8 (second series), hits give low values 1.01 | locus YEL061C, strain CIN8, hits give low values 0.992 | locus YER015W, strain faa2, hits give low values 1 | locus YER016W, strain bim1, hits give low values 1 | locus YER110C, hits give low values 0.983 | locus YER111C, strain swi4, hits give low values 1.01 | locus YER155C, strain BEM2 (second series), hits give low values 0.936 | locus YER155C, strain BEM2, hits give low values 0.992 | locus YER167W, strain BCK2, hits give low values 0.984 | locus YFR010W, strain ubp6, hits give low values 0.989 | locus YGL078C, strain dbp3, hits give low values 0.929 | locus YGL167C, strain pmr1, hits give low values 1 | locus YGL173C, strain kem1, hits give low values 0.996 | locus YGL227W, strain vid30, hits give low values 1 | locus YGL240W, strain doc1, hits give low values 0.998 | locus YGL248W, strain PDE1, hits give low values 0.998 | locus YGL253W, strain hxk2, hits give low values 0.936 | locus YGR078C, strain PAC10, hits give low values 0.982 | locus YGR135W, strain pre9, hits give low values 0.98 | locus YGR252W, strain gcn5, hits give low values 0.983 | locus YHR013C, strain ard1, hits give low values 0.986 | locus YHR027C, strain rpn1, hits give low values 0.993 | locus YHR030C, strain SLT2, hits give low values 0.992 and 1.01 | locus YHR079C, strain IRE1 (second series), hits give low values 0.952 | locus YHR079C, strain IRE1, hits give low values 0.983 | locus YHR094C, strain hxt1, hits give low values 0.977 | locus YHR129C, strain ARP1, hits give low values 0.988 | locus YHR200W, strain rpn10, hits give low values 0.949 | locus YIL066C, strain RNR3, hits give low values 0.965 | locus YIL073C, strain SPO22, hits give low values 0.941 | locus YIL125W, strain kgd1, hits give low values 0.96 | locus YIR030C, strain dcg1, hits give low values 0.97 | locus YJL092W, strain hpr5, hits give low values 0.99 | locus YJL095W, strain BCK1 (second series), hits give low values 0.997 | locus YJL095W, strain BCK1, hits give low values 0.981 and 1.01 | locus YJL115W, strain asf1, hits give low values 1.02 | locus YJL129C, strain trk1, hits give low values 0.937 | locus YJL134W, strain LCB3, hits give low values 0.992 | locus YJL154C, strain vps35, hits give low values 1.02 | locus YJL164C, strain tpk1, hits give low values 0.981 | locus YJL166W, strain qcr8, hits give low values 0.973 | locus YJL168C, strain set2, hits give low values 0.972 | locus YJL187C, strain SWE1 (second series), hits give low values 0.975 | locus YJL187C, strain SWE1, hits give low values 1 | locus YJR043C, strain POL32, hits give low values 0.999 | locus YJR066W, strain TOR1, hits give low values 0.955 | locus YJR075W, strain HOC1, hits give low values 0.976 | locus YKL009W, strain mrt4, hits give low values 0.885 | locus YKL068W, hits give low values 0.959 | locus YKL085W, strain MDH1 (second series), hits give low values 0.965 | locus YKL085W, strain MDH1, hits give low values 0.965 | locus YKL160W, strain elf1, hits give low values 0.965 | locus YKL190W, strain CNB1, hits give low values 0.984 | locus YKR026C, strain gcn3, hits give low values 0.999 | locus YKR091W, strain srl3, hits give low values 1 | locus YLL001W, strain dnm1, hits give low values 0.989 | locus YLL026W, hits give low values 1 | locus YLL041C, strain sdh2, hits give low values 0.996 | locus YLR027C, strain aat2, hits give low values 0.971 | locus YLR039C, strain RIC1, hits give low values 0.939 | locus YLR058C, strain SHM2, hits give low values 1 | locus YLR102C, strain apc9, hits give low values 0.963 | locus YLR113W, strain HOG1, hits give low values 0.995 | locus YLR221C, strain rsa3, hits give low values 0.948 | locus YLR258W, strain gsy2, hits give low values 0.989 | locus YLR262C, strain YPT6 (second series), hits give low values 0.94 | locus YLR262C, strain YPT6, hits give low values 0.937 | locus YLR268W, strain sec22, hits give low values 0.905 | locus YLR320W, strain mms22, hits give low values 0.928 | locus YLR330W, strain CHS5, hits give low values 0.981 | locus YLR342W, strain FKS1 (second series), hits give low values 0.963 | locus YLR342W, strain FKS1, hits give low values 0.989 | locus YLR357W, strain rsc2, hits give low values 1.02 | locus YLR370C, strain arc18, hits give low values 1 | locus YLR371W, strain rom2, hits give low values 0.944 | locus YLR384C, strain iki3, hits give low values 1.01 | locus YLR418C, strain cdc73, hits give low values 0.87 | locus YML016C, strain PPZ1, hits give low values 1 | locus YML032C, strain rad52, hits give low values 0.999 | locus YML120C, strain ndi1, hits give low values 0.987 | locus YML124C, strain tub3, hits give low values 0.979 | locus YMR058W, strain fet3, hits give low values 0.987 | locus YMR078C, strain ctf18, hits give low values 0.986 | locus YMR125W, strain sto1, hits give low values 1.01 | locus YMR129W, hits give low values 1.01 | locus YMR205C, strain PFK2, hits give low values 0.946 | locus YMR223W, strain ubp8, hits give low values 0.97 | locus YMR231W, strain pep5, hits give low values 1.01 | locus YMR263W, strain SAP30, hits give low values 0.97 | locus YMR307W, strain GAS1, hits give low values 1.05 | locus YNL067W, strain RPL9B, hits give low values 0.986 | locus YNL128W, strain TEP1, hits give low values 0.943 | locus YNL153C, strain GIM3, hits give low values 0.993 | locus YNL183C, strain NPR1, hits give low values 0.933 | locus YNL209W, strain ssb2, hits give low values 1.02 | locus YNL233W, strain BNI4, hits give low values 0.954 | locus YNL248C, strain rpa49, hits give low values 0.963 | locus YNL250W, strain rad50, hits give low values 0.925 | locus YNL271C, strain bni1, hits give low values 0.98 | locus YNL298W, strain CLA4, hits give low values 0.962 | locus YNL307C, strain MCK1, hits give low values 0.952 | locus YNL322C, strain KRE1 (second series), hits give low values 1.02 | locus YNR049C, strain mso1, hits give low values 1 | locus YNR052C, strain pop2, hits give low values 0.99 | locus YOL012C, strain htz1 1.17 | locus YOL147C, strain pex11, hits give low values 0.949 | locus YOR001W, strain rrp6, hits give low values 0.957 | locus YOR061W, strain CKA2, hits give low values 0.997 | locus YOR069W, strain VPS5, hits give low values 0.991 | locus YOR070C, strain gyp1, hits give low values 0.992 | locus YOR080W, strain dia2, hits give low values 1.02 | locus YOR083W, strain WHI5, hits give low values 0.961 | locus YOR106W, strain vam3, hits give low values 0.975 | locus YOR136W, strain idh2, hits give low values 0.958 | locus YOR144C, strain elg1, hits give low values 0.984 | locus YOR231W, strain MKK1, hits give low values 1.02 | locus YOR265W, strain rbl2, hits give low values 0.999 | locus YOR270C, strain vph1, hits give low values 0.817 | locus YOR290C, strain snf2, hits give low values 0.91 | locus YOR316C, strain cot1, hits give low values 0.986 | locus YPL051W, strain arl3, hits give low values 0.973 | locus YPL055C, strain LGE1, hits give low values 0.926 | locus YPL078C, strain atp4, hits give low values 0.952 | locus YPL106C, strain sse1, hits give low values 1.02 | locus YPL240C, strain hsp82, hits give low values 0.997 | locus YPL256C, strain CLN2, hits give low values 0.997 | locus YPR119W, strain clb2, hits give low values 0.964 | locus YPR141C, strain kar3, hits give low values 0.979 | locus YPR163C, strain tif3, hits give low values 0.978 | locus YPR167C, strain met16, hits give low values 0.956 | strain wtn01, hits give low values 0.911
active: locus YDR392W, strain spt3, hits give low values 0.644 | locus YGL086W, strain mad1, hits give low values 0.889 | locus YHR142W, strain chs7, hits give low values 0.857 | locus YKR001C, strain vps1, hits give low values 0.895 | locus YNL071W, strain lat1, hits give low values 0.89 | locus YOR184W, strain ser1, hits give low values 0.795
